Assay outcomes deposited in PubChem BioAssay by The Scripps Research Institute Molecular Screening Center.
This is a sample that favours compounds with a hit; in the whole collection about 1.1% have one here.
NR5A2 inv ag: inverse agonists of human LRH-1 (NR5A2); inhibition, % at 3.6 µM; HEK293T StAR-luciferase reporter, LRH-1 transfected, 24 h; actives 0.13% (n = 360,000); AID 602396; O00482;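 active means inhibition above the mean inhibition of all tested compounds plus 3 SD, cut at about 73% in these data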;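 further: 0% = DMSO wells and 100% = reporter-only cells lacking LRH-1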
NCOA3 inh: inhibitors of human steroid receptor coactivator 3 (SRC3). Q9Y6Q9. HEK293 GAL4-SRC3 luciferase reporter, luminescence. inhibition, % at 3.6 µM. actives 0.17% (n = 360,000). AID 588352;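 active means inhibition above a per-campaign cutoff, the mean of all compounds plus 3 SD, cut at about 60% in these data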;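 further: 0% = DMSO-treated cells and 100% = gossypol-treated cells at 36 µM; higher means less SRC3-driven luciferase light from the GAL4 reporter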
NCOA1 inh: human NCOA1 inhibition. AID 588354. HEK293 GAL4-SRC1 luciferase reporter, luminescence. actives 0.12% (n = 360,000). inhibition, % at 3.6 µM. Q15788;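 active means inhibition above the campaign mean plus 3 SD, with each screening campaign given its own cutoff, cut at about 60% in these data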;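 further: 0% = DMSO treated cells and 100% = gossypol at 36 µM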
NCOA2 inhibitor: human SRC2 (NCOA2) inhibition; HEK293 GAL4-SRC2 luciferase reporter, luminescence; Q15596; actives 0.17% (n = 370,000); inhibition, % at 9 µM;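 active means inhibition above the mean inhibition of all tested compounds plus 3 SD, set per campaign, cut at about 52% in these data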;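 further: 0% = DMSO treated cells and 100% = cells given Gossypol at 36 µM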
Target sequence (Q15596 whole entry, looked up, the tested form may be a part): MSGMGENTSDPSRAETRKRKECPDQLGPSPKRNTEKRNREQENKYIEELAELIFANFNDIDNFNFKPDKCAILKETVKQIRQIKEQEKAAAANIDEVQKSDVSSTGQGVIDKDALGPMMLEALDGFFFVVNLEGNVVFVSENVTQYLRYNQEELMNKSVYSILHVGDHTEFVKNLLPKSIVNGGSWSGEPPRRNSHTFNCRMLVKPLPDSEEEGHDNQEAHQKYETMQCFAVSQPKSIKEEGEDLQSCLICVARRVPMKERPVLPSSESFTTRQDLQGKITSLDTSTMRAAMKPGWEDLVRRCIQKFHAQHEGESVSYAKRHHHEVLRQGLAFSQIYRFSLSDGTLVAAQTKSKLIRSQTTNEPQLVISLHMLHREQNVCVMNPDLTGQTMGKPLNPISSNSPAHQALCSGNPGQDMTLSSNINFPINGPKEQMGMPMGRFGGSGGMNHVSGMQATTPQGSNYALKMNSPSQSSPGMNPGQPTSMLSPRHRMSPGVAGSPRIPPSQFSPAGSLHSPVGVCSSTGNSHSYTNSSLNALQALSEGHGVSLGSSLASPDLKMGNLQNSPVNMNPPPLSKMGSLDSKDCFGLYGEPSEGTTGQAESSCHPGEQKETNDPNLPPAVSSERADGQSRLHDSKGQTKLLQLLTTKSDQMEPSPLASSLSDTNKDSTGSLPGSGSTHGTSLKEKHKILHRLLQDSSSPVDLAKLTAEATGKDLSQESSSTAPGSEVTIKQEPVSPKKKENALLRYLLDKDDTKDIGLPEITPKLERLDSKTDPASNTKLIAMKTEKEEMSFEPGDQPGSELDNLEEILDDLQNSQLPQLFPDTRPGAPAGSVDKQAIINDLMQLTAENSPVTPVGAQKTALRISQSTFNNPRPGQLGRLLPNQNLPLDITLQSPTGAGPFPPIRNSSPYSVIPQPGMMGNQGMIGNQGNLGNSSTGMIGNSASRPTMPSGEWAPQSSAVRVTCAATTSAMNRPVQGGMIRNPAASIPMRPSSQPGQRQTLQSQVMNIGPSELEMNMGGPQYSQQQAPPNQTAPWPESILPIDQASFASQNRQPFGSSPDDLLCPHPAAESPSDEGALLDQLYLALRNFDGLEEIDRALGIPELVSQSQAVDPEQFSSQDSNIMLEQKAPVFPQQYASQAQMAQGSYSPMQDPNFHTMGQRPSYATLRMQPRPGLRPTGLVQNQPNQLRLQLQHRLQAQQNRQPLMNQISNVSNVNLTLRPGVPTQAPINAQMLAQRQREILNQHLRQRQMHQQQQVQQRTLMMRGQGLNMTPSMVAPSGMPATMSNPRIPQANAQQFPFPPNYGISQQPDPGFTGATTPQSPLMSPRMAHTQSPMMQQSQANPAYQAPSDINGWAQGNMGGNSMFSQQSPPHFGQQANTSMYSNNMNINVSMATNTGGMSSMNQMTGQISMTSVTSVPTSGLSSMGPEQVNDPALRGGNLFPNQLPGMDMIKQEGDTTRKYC
GalR3 antagonist: human GalR3 antagonism | HEK293 GalR3-CNG cAMP membrane potential fluorescence; galR3 body fused to GalR1 C-terminus | inhibition, % at 3 µM | actives 0.44% (n = 360,000) | AID 651719;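 active means inhibition above the screen-wide average plus 3 SD, cut at about 13% in these data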;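 further: forskolin and galanin both at EC90 stimulate the cells; cAMP rise reported by CNG channel membrane potential dye signal; 0% = forskolin plus galanin with DMSO and 100% = forskolin alone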
COUP-TFII inh: NR2F2 (human) inhibition, primary screen. P24468. HEK293T NGFI-A luciferase reporter, luminescence. inhibition, % at 8.6 µM. actives 0.7% (n = 370,000);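 active means inhibition above a per-plate cutoff, mean inhibition of test wells between control levels plus 3 SD, cut at about 38% in these data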;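 further: cells cotransfected with COUP-TFII expression vector driving the NGFI-A reporter; 0% = median of COUP-TF2 test wells and 100% = reporter-only cells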
The depositor's hits bear a star.

CCOC(=O)[C@]12CCCCC/C=C\1N(Cc1ccc(OC)cc1)C(=O)[C@H]2CC(=O)N1CCC(c2ccccc2)CC1 was read as NCOA2 inhibitor 27 and COUP-TFII inh 13.
COc1cc(-n2c(C)nc3cc(C(=O)N4CC(C)CC(C)C4)ccc32)cc(OC)c1OC (configuration not stated) was read as NCOA2 inhibitor -10 and COUP-TFII inh -7.
`O=C(CSC1=NCCS1)c1ccc(Cl)cc1` gave NR5A2 inv ag -15, NCOA3 inh 9, NCOA1 inh 2, NCOA2 inhibitor -34, GalR3 antagonist -4 and COUP-TFII inh 13.
For COc1ccc(CC(=O)Nc2cccc(-c3nnc(-c4ccccc4)o3)c2)cc1OC the results were NR5A2 inv ag -54, NCOA3 inh 51, NCOA1 inh 36, NCOA2 inhibitor 61*, GalR3 antagonist -3 and COUP-TFII inh -2.
For CCCCC(=O)NC(c1ccccc1Cl)c1ccc2cccnc2c1O (configuration not stated) the results were NR5A2 inv ag 60, NCOA3 inh 73*, NCOA1 inh 54, NCOA2 inhibitor 32, GalR3 antagonist -9 and COUP-TFII inh -8.
`CCOC(=O)SC1=N/C(=C\c2ccc(N(C)C)cc2)C(=O)S1` gave NR5A2 inv ag 5, NCOA3 inh 2, NCOA1 inh -16, NCOA2 inhibitor -11, GalR3 antagonist -2 and COUP-TFII inh -10.
`COc1ccc2cc3cc(C(=O)NCCc4ccc(OC)c(OC)c4)oc3nc2c1` gave NR5A2 inv ag 3, NCOA3 inh 29, NCOA1 inh 37, NCOA2 inhibitor -2, GalR3 antagonist -7 and COUP-TFII inh 54*.
O=C(CCc1ccccc1)N[C@H]1[C@H](OC(=O)c2cnccn2)CCC[C@]12C(=O)N(Cc1ccccc1)c1ccccc12 was read as NCOA2 inhibitor 7 and COUP-TFII inh 5.
`COc1ccc(S[C@]2(C(=O)NCc3ccccc3)CC(=O)N[C@@H]2c2ccc(OC)cc2)cc1` gave NCOA2 inhibitor -3 and COUP-TFII inh -4.
CN1C=C/C(=C\c2cc[n+](C)c3ccccc23)c2ccccc21 was read as NR5A2 inv ag 81*, NCOA3 inh 38, NCOA1 inh 53, NCOA2 inhibitor 23, GalR3 antagonist -3 and COUP-TFII inh 46*.
Screening COc1cccc(/C=C2/SC(=S)N(CCCC(=O)Nc3ccc(O)cc3)C2=O)c1 returned NR5A2 inv ag 34, NCOA3 inh 29, NCOA1 inh 13, NCOA2 inhibitor 53*, GalR3 antagonist 0 and COUP-TFII inh 32.
CCCC(=O)Nc1ccc(C(=O)N/N=C/c2ccc([N+](=O)[O-])o2)cc1 was read as NR5A2 inv ag 83*, NCOA3 inh 71*, NCOA1 inh 65*, NCOA2 inhibitor 48, GalR3 antagonist 3 and COUP-TFII inh 26.
`COc1ccccc1C=CC(=O)C=Cc1ccccc1OC` gave NR5A2 inv ag -6, NCOA3 inh 2, NCOA1 inh -55, NCOA2 inhibitor 7, GalR3 antagonist -2 and COUP-TFII inh 50*.
Screening Cc1cc(C)nc(SCc2ccc(C(=O)N/N=C/c3cccc(O)c3O)cc2)n1 returned NR5A2 inv ag -6, NCOA3 inh 66*, NCOA1 inh 24, NCOA2 inhibitor 33, GalR3 antagonist 5 and COUP-TFII inh -17.
`CCCCN(CC)Cc1ccc(CNC(=S)Nc2c(C)cc(C)cc2C)o1` gave NR5A2 inv ag 3, NCOA3 inh 5, NCOA1 inh -9, NCOA2 inhibitor 23, GalR3 antagonist -6 and COUP-TFII inh -6.
COc1ccc(NC(=O)OCCN2CCCC23CCC(c2ccccc2)CC3)cc1 (configuration not stated) was read as COUP-TFII inh 13.
For CC(=Cc1ccccc1)C=C1SC(=S)N(CCCC(=O)Nc2ccc(C(=O)O)cc2)C1=O the results were NR5A2 inv ag -12, NCOA3 inh -55, NCOA1 inh -77, NCOA2 inhibitor -1, GalR3 antagonist -6 and COUP-TFII inh 0.
CC1(C)Oc2ccc(C(=O)NC3CCCC3)cc2NC1=O was read as NCOA2 inhibitor 10 and COUP-TFII inh 13.
CCCCNC(=O)C[C@H]1C[C@@]2(C(=O)OC)C(=C[C@H](COCc3ccccc3)O[C@@H]2C)N(Cc2ccco2)C1=O was read as NCOA2 inhibitor -1 and COUP-TFII inh 7.
`CCc1cc2c3c(c1)C(C)CC(C)(C)N3C(=O)/C2=C1\SC(=O)NC1=O` (configuration not stated) gave NR5A2 inv ag -11, NCOA3 inh 3, NCOA1 inh -11, NCOA2 inhibitor 3, GalR3 antagonist -3 and COUP-TFII inh 18.
For COC(=O)[C@]12C[C@H](CC(=O)NCCCCc3ccccc3)C(=O)N(CCc3ccc(OC)c(OC)c3)C1=C[C@H](C(C)C)O[C@@H]2C1CC1 the results were NCOA2 inhibitor -14 and COUP-TFII inh -6.
Screening Cc1ccc(C(C)C)c(OCc2ccc(C(=O)N/N=C/c3cccc(O)c3O)cc2)c1 returned NR5A2 inv ag 3, NCOA3 inh 65*, NCOA1 inh 50, NCOA2 inhibitor 73*, GalR3 antagonist 10 and COUP-TFII inh 15.
`CCOc1ccc(C(=O)CSCCC(=O)O)cc1` gave NR5A2 inv ag 5, NCOA3 inh 23, NCOA1 inh 13, NCOA2 inhibitor 55*, GalR3 antagonist -1 and COUP-TFII inh 56*.
For O=C(c1nnsc1S(=O)(=O)c1ccc(Cl)cc1)N1CCOCC1 the results were NR5A2 inv ag -42, NCOA3 inh 8, NCOA1 inh -4, NCOA2 inhibitor -44, GalR3 antagonist 22* and COUP-TFII inh 9.
COc1ccc(Cn2cc(CN3[C@@H](Cc4ccccc4)COc4cc(Br)ccc4S3(=O)=O)nn2)cc1 was read as NCOA2 inhibitor 14 and COUP-TFII inh 10.
For CCOc1ccc(OCCC(=O)NNC(=O)c2nn(C)c(=O)c3ccccc23)cc1 the results were NR5A2 inv ag -4, NCOA3 inh 6, NCOA1 inh -17, NCOA2 inhibitor -19, GalR3 antagonist -4 and COUP-TFII inh 4.
For O=C(NCc1cccs1)c1nc2c(nnn2Cc2ccccc2Cl)c(=O)[nH]1 the results were NR5A2 inv ag 101*, NCOA3 inh 90*, NCOA1 inh 43, NCOA2 inhibitor 56*, GalR3 antagonist -8 and COUP-TFII inh 65*.
`COc1ccc2c(c1)-c1c(ssc1=S)C(C)(C)N2C(=O)CSC1=NCCS1` gave NR5A2 inv ag 10, NCOA3 inh 30, NCOA1 inh 39, NCOA2 inhibitor 45, GalR3 antagonist -8 and COUP-TFII inh 52*.
